LASV entry inh – Lassa virus entry inhibition | Lassa virus pseudotype entry inhibition, cell reporter | Potency, µM (series often up to 37.9 µM), for inactives: at the highest dose activity change, negative = inhibition, most hits filed as inhibitors | hit rate 1.2% among 300,000; calls by dose curve; tested in HEK293 cells; also: nearly all actives have a fitted effect of over 50% in size
FMDV inh – blocks foot and mouth disease virus | hit rate 1.2% among 410,000 | AID 1159524 | Potency, µM (titrated, usually from 57.9 µM), inactives show at the highest dose activity change, negative = inhibition, hits mostly inhibitors | FMDV antiviral cell-based qHTS; calls by dose curve; tested in HEK293T cells; also: read-out not given here; nearly all actives have a fitted effect of over 45% in size
HCV inh – blocks hepatitis C virus. Huh7.5.1 HCVcc-Cre infection, luciferase reporter, 44 h. Potency, µM (doses to about 41.8 µM), without a hit: at the highest dose activity change, negative = inhibition, hits mostly inhibitors. hit rate 3.4% among 340,000
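Luciferase read-out (15 sec integration) after a 15 min room-temperature substrate step quantifies HCVcc-Cre infection. Cells, 1,000 per well, had compound added 4 h post-plating, then virus at ~0.5 moi, and were cultured 44 h.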
Marburg entry inh – Marburg virus entry inhibition; Potency, µM (series often up to 37.8 µM), without a hit: top-dose activity change, negative = inhibition, actives largely listed as inhibitors; Marburg virus pseudotyped entry inhibition, cell reporter; hit rate 1.8% among 300,000; AID 540276; calls by dose curve; tested in HEK293 cells
Sm TGR inh – S. mansoni TGR enzyme inhibition; hit rate 3% among 360,000; Q962Y6; purified TGR, DTNB reduction, TNB absorbance 405 nm; Potency, µM (doses to about 114 µM), inactives show at the top dose activity change, negative = inhibition, hits mostly inhibitors; also: nearly all actives have a fitted effect of over 60% in size
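TGR 20 nM + NADPH 100 uM (dispensed conc.), cpd preinc 15 min RT; start with NADPH (500 uM addition) then DTNB (15 mM addition). Kinetic TNB absorbance, 405 nm filter. Four-parameter Hill fit across titration.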
RE007 growth inh – less growth of the S. pombe RE007 Vpr strain. S. pombe RE007 Vpr strain, BacTiter-Glo ATP luminescence, 24 h. Potency, µM (series often up to 92.2 µM), inactives show at the highest dose activity change, negative = less growth, most hits filed as inhibitors. hit rate 0.21% among 360,000. AID 651644; active = well fitted falling curve with a large enough effect; inconclusive = small, poorly fitted or top-dose-only effect; inactive = no such curve, though single readings can be large or run the other way; also: nearly all actives have a fitted effect of over 50% in size
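Fission yeast strain RE007, carrying one chromosomally integrated HIV-1 vpr copy, was seeded at OD 0.01 in PMG+AL medium with 23 nL pinned compound. After 24 h at 30 °C and 99% humidity, viability was read by BacTiter-Glo luminescence.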
An asterisk follows results filed as active; ? = inconclusive; nt = no result shown; [ ] = dose if it differs, or a comment. The list is not random: actives were taken first. Their share in the collection is about 7.2%. Unless noted, calls follow the shape of the dose curve; as a rule, active = well fitted curve in the direction sought with a large enough effect; inconclusive = small, poorly fitted or top-dose-only effect, or another doubt; inactive = no such curve, though single readings can be large; an effect the other way counts as inactive or inconclusive. % is scaled to controls: 0 for no effect and ±100 for the full control effect; potency is read from the fitted curve at half-maximal effect.

SMILES	LASV entry inh	FMDV inh	HCV inh	Marburg entry inh	Sm TGR inh	RE007 growth inh
COc1ccc(-c2nc(NC(=O)c3ccc(OCC(=O)Nc4ccc(F)cc4)c(OC)c3)sc2C)cc1	?	17.8µM*	?	?	5.4%	1.4%
Cc1ccc(S(=O)(=O)NCCc2csc(-c3cccc(F)c3)n2)cc1	-1.1%[46.1 µM]	-3.2%	nt	nt	8.9%	nt
O=C1CCCC2=C1C(c1ccc(O)c(O)c1)Nc1ccc3ncccc3c12 (configuration not stated)	11.5%[46.1 µM]	15.2%	5.5%	-11.2%[46.1 µM]	20µM*	-12.1%
O=C(Nc1nc2ccccc2[nH]1)c1ccc(F)cc1	6.51µM*	20µM*	10.0%	?	12.4%	-22.0%
CCN1CCN(CCOc2ccc(Cl)cc2)CC1	17.3%[46.1 µM]	-9.1%	-18.9%	3.3%[46.1 µM]	11.5%	-6.7%
O=C(Nc1cccc(-c2nc3ncccc3o2)c1)c1sc2cc(Cl)ccc2c1Cl	-16.1%	51.0%	8.91µM*	?	?	-7.7%
CCOC(=O)C1CCN(C(c2cc3ccc(C)cc3[nH]c2=O)c2nnnn2C2CCCCC2)CC1 (configuration not stated)	?	-19.5%	-12.4%	?	10µM*	13.1%
O=C(NCc1ccccc1Cl)c1ccc(CS(=O)(=O)c2ccc(Br)cc2)o1	-23.6%[46.1 µM]	-17.6%	nt	-4.7%[46.1 µM]	-18.9%	nt
CCCc1ccc(Oc2cn[nH]c2-c2ccc(O)c(C)c2O)cc1	-24.2%	nt	12.6µM*	?	-0.8%	?
O=C(CC(=O)c1ccccc1)Nc1ccc(Cl)cc1	-28.8%[46.1 µM]	31.4%	?	?	31.6µM*	-20.6%
N#Cc1nc(COc2ccccc2)oc1NCCN1CCOCC1	14.0%	25.4%	?	11.8%	40.9%	16.1%
O=C([C@@H]1C[C@@H](Sc2nc3ccccc3[nH]2)CN1Cc1ccc(Cl)cc1)N1CCN(c2ccccc2F)CC1	nt	10.5%	nt	nt	nt	nt
C=CCOC(=O)C1=C(C)Nc2ncnn2C1c1cccs1 (configuration not stated)	-1.6%	-17.2%	16.4%	-21.2%	-1.0%	2.4%
COc1ccc(OCC(=O)NCC2(N3CCN(C)CC3)CCCCC2)cc1	0.2%[46.1 µM]	7.1%	nt	-11.9%[46.1 µM]	-1.4%	nt
COc1ccc(CNC(=S)Nc2ccccc2)cc1	22.3%	58.9%	-16.5%	0.6%	35.5µM*	4.0%
CCc1cc[n+](C2=C([O-])c3ccccc3C(=O)/C2=N\S(=O)(=O)c2cccs2)cc1	18.4µM*	?	5.01µM*	7.08µM*	?	?
Cc1oc(-c2ccccc2Cl)nc1Cn1c(SCc2cccc(F)c2)nc2cccnc21	?	-14.0%	nt	nt	-11.3%	nt
CC(C)Cn1c(=O)c2ccccc2n2c(CCC(=O)N3CCN(c4ccccc4)CC3)nnc12	nt	-12.9%	nt	?	3.6%	nt
Cc1cc(C#Cc2c(-c3ccccc3)n(C)c3ccccc23)ccc1F	nt	-9.4%	-13.4%[8.37 µM]	nt	?	-14.3%
O=C(NCc1cccs1)c1cc(-c2cccs2)on1	38.2%[14.3 µM]	110.3%	nt	15.4%	-1.0%	0.1%
COc1c(C)cc(Br)cc1C(=O)Nc1cccc(NC(=O)c2ccco2)c1	?	?	6.31µM*	?	8.1%	-15.4%
CCOC(=O)N1CCN(S(=O)(=O)Cc2ccccc2)CC1	1.3%	-9.5%	-0.1%	-0.5%	-14.9%	-2.3%
CCCCc1ccc(-c2ccc(C)cc2O)nc1	10.3µM*	-18.8%	5.9%	?	2.9%[11.4 µM]	10.7%
CC(C)C[C@H](NC(=O)C1OC1C(=O)O)C(=O)NCCCCN=C(N)N (some centres not stated)	?	nt	nt	4.11µM*	nt	nt
Cc1cccc(-c2n[nH]c(=S)n2/N=C/c2ccco2)c1	nt	19.7%	13.0%	nt	6.4%	-7.5%
SMILES	LASV entry inh	FMDV inh	HCV inh	Marburg entry inh	Sm TGR inh	RE007 growth inh
Cc1ccc(C(=S)NCS(=O)(=O)c2ccc(C)cc2)cc1	-1.9%	9.6%	0.0%	?	2.82µM*	3.9%
COc1ccc([N+](=O)[O-])cc1NC(=O)CSc1nc(C)cc(C)n1	-9.3%	-14.0%	?	?	?	7.8%
Cc1ccc(-c2nc3cc(C)ccc3o2)cc1	14.1µM*	10µM*	0.7%	?	0.0%	3.9%
O=C(CSc1nnc(NC(=O)c2ccccc2[N+](=O)[O-])s1)NC1CCCC1	15.9%	15.7%	28.5%	20.7%	nt	-12.1%
O=C(CCl)Nc1ccc(Oc2cnc3ccccc3n2)cc1	20.6µM*	20µM*	?	?	-26.7%	8.8%
N#CC1=C(N)NC(SCc2ccc(F)cc2)=C(C#N)C12CCCCC2	?	-24.4%	?	7.94µM*	2.6%	12.4%
O=C(CCCc1ccccc1)Nc1cccc(C(=O)O)c1	?	14.1µM*	8.8%	2.51µM*	nt	-1.1%
COc1ccc(C)cc1NC(=O)CSc1nnc(COc2ccc(C)cc2)n1Cc1ccco1	?	?	?	?	9.4%	16.6%
CC(C)c1ccc(CN2CCN(C(=O)CSc3nnnn3C3CC3)CC2)cc1	nt	?	5.62µM*	nt	-6.4%	-5.0%
O=C(Nc1ccc(Cl)cc1)c1cc2nc(-c3ccco3)cc(C(F)(F)F)n2n1	-15.9%	8.9%	?	9.4%	-23.9%	-11.6%
Cc1nnc(C)c2c(C)n(C(C)c3ccccc3)c(C)c12 (configuration not stated)	-7.2%	?	10µM*	-34.3%	-4.0%	-22.3%
COc1ccc(-c2ccc(CCC(=O)O)n2Cc2ccco2)cc1	-9.7%	8.6%	7.8%	16.0%[46.1 µM]	25.1µM*	-3.5%
COc1ccc(N(C)C(=S)Nc2ccc3nc(C)c(C)nc3c2)cc1	?	-23.2%	11.9%	?	56.2µM*	-1.5%
C[C@@H]1CN(C2CCN(C(=O)COc3ccccc3)CC2)C[C@H](C)O1	nt	nt	nt	7.4%	nt	nt
CCc1c(C)sc2nc(C(C)C)nc(SCC(=O)N3CCc4ccccc4C3)c12	20.6µM*	nt	?	?	2.4%	-11.6%
COc1cccc(NC(=O)c2cc(-c3ccncc3)nc3c(C)cc(C)cc23)c1	?	-23.8%	10µM*	?	-4.6%	-0.9%
COc1ccc(NC(=O)Cn2nc(-c3ccncc3)ccc2=O)cc1Cl	0.2%[46.1 µM]	2.3%	nt	nt	2.2%	nt
Cc1ccc(COC(=O)c2cc(S(=O)(=O)N3CCCCC3)ccc2N2CCOCC2)cc1	7.08µM*	?	?	?	4.9%	-8.0%
COc1ccc(Br)cc1C(=O)Nc1cccc(NC(=O)c2ccco2)c1	-26.6%	-24.2%	?	?	-10.9%	-7.2%
COc1cc2c(cc1OC)-c1cc3cc(OC)c(OC)cc3c(=O)n1CC2	nt	-16.4%	nt	nt	nt	nt
COc1ccccc1C(=O)Nc1ccc(N2CCN(C(C)=O)CC2)cc1	16.1%[46.1 µM]	-3.0%	22.1%	?	nt	10.1%
Cc1c(C(=O)NCCCc2ccncc2)cnn1-c1ncc2c(n1)-c1ccccc1CC2	nt	-9.5%	nt	nt	nt	nt
O=C(c1cc2ccccc2cc1O)N1CCCC(C(F)(F)F)C1 (configuration not stated)	nt	9.1%	-2.6%	nt	28.2µM*	1.0%

Assay outcomes (PubChem BioAssay)
